Reference: PubChem BioAssay (Tox21)
Inconclusive results are not listed. Some compounds were tested as several samples or in several runs, with calls that do not always agree. Calls of active or inactive are those of the source. The call rests on the fitted dose curve.

assay: qHTS assay to identify small molecule agonists of the progesterone receptor (PR) signaling pathway - cell viability counter screen (AID 1346799); conditions: PR-UAS-bla HEK293T viability, CellTiter-Glo luminescence, 16 h; series mostly up to 92.4 µM; activity change, negative = cytotoxicity: at the top concentration; further: nearly all actives have a fitted effect of over 45% in size
Text: National Center for Advancing Translational Sciences [NCATS]
NIH Chemical Genomics Center [NCGC]
U.S. Environmental Protection Agency [EPA]
National Institutes of Environmental Health Sciences [NIEHS]
National Toxicology Program [NTP]
U.S. Food and Drug Administration [FDA]
Progesterone receptor (PR), a nuclear hormone receptor, plays an important role in development, metabolic homeostasis and reproduction. It is activated by the steroid hormone progesterone. Endocrine disrupting chemicals (EDCs) and their interactions with steroid hormone receptors like PR causes disruption of normal endocrine function. To identify the compounds that stimulate PR signaling, a PR-UAS-bla GripTite cell line i.e. PR-UAS-bla HEK293T (Invitrogen, Carlsbad, CA, USA) containing a beta-lactamase reporter gene under the control of an UAS response element was used to screen Tox21 10K compound library. The cytotoxicity of the Tox21 compound library against the PR-bla cell line was tested in parallel by measuring the cell viability using CellTiter-Glo assay in the same wells.
Tox21 Assay Protocol Summary:
PR-UAS-bla HEK293T cells were dispensed at 3,000 cells/5 uL of assay medium containing 2% charcoal stripped FBS per well into black wall/clear-bottom 1536-well plates using a Multidrop Combi (ThermoFisher Scientific, Waltham, MA) dispenser. After the assay plates were incubated at a 37C and 5% CO2 for 6 hr, 23 nL of compounds dissolved in DMSO, positive controls or DMSO only was transferred to the assay plate by a Pintool station (Kalypsys, San Diego, CA). The plates were incubated at 37C and 5% CO2 for 16 hr. Then 1 uL of LiveBLAzer B/G FRET substrate was added using a Flying Reagent Dispenser (FRD, Aurora Discovery, San Diego, CA), the plates were incubated at room temperature for 2 hours, and fluorescence intensity was measured by an Envision plate reader (PerkinElmer, Shelton, CT). For cell viability readout that measures cytotoxicity, 4 uL/well of CellTiter-Glo reagent was added into the assay plates using a FRD. After 30 min incubation at room temperature, the luminescence intensity in the plates was measured using a ViewLux (PerkinElmer) plate reader.
On the % scale 0 is the no-effect control and ±100 the full control effect; potency means the concentration at half of the fitted maximal effect.

Question: For CC(=O)[O][Pb]([c]1ccccc1)([c]1ccccc1)[c]1ccccc1, which Potency is on record?
Answer: 4.33 µM (active)

Question: With CC(C)C(Br)C(=O)NC(N)=O (stereo not given) as the compound, how does the “activity change, negative = cytotoxicity” value read?
Answer: 1.95% [at 42.5 µM] (inactive)

Question: With CC(C)=CCN1CC[C@@]2(C)c3cc(O)ccc3C[C@@H]1[C@@H]2C as the compound, how does the “activity change, negative = cytotoxicity” value read?
Answer: -20.1% (inactive)

Question: With COC(=O)/C=C(\C)OP(=O)(OC)OC as the compound, how does the “activity change, negative = cytotoxicity” value read?
Answer: 31.7% (inactive)

Question: With [Cl-].[Cl-].[Sn+2] as the compound, how does the “activity change, negative = cytotoxicity” value read?
Answer: 5.37% (inactive)

Question: For CCNc1nc(NC(C)C(C)C)nc(SC)n1 (stereo not given), which “activity change, negative = cytotoxicity” value is on record?
Answer: 28.5% (inactive)

Question: Which “activity change, negative = cytotoxicity” value does the source give for CCCCON=O here?
Answer: 0% (inactive)

Question: For N#Cc1c2ccccc2cc2ccccc12, which “activity change, negative = cytotoxicity” value is on record?
Answer: 0.0569% (inactive)

Question: For Cc1ccc([N+](=O)[O-])[c]2c1[O][Hg]2, which Potency is on record?
Answer: 5.31 µM (active)

Question: With CCC[CH2][Sn]([CH2]CCC)([CH2]CCC)[O][Sn]([CH2]CCC)([CH2]CCC)[CH2]CCC as the compound, how does the Potency read?
Answer: 1.89 µM (active)

Question: With Oc1cccc(Cl)c1Cl as the compound, how does the Potency read?
Answer: 27.4 µM (active)

Question: Which “activity change, negative = cytotoxicity” value does the source give for CN/C(=N\[N+](=O)[O-])NCc1cnc(Cl)s1 here?
Answer: -4.84% (inactive)

Question: Which Potency does the source give for [Cl][Hg][c]1ccccc1 here?
Answer: 3.06 µM (active)

Question: With BrCC(Br)(Br)Br as the compound, how does the “activity change, negative = cytotoxicity” value read?
Answer: -1.33% (inactive)

Question: For ClCBr, which “activity change, negative = cytotoxicity” value is on record?
Answer: -8.42% (inactive)

Question: Which Potency does the source give for C[C@]12Cc3cn[nH]c3C[C@@H]1CC[C@@H]1[C@@H]2CC[C@@]2(C)[C@H]1CC[C@]2(C)O here?
Answer: 18.8 µM (active)

Question: With CCN(CC)C(=O)N[C@@H]1C=C2c3cccc4[nH]cc(c34)C[C@@H]2N(C)C1 as the compound, how does the “activity change, negative = cytotoxicity” value read?
Answer: 13.8% [at 42.5 µM] (inactive)

Question: Which “activity change, negative = cytotoxicity” value does the source give for CCc1cccc(C)c1N(C(=O)CCl)[C@@H](C)COC here?
Answer: 41.1% (inactive)

Question: Which Potency does the source give for CC(=O)[O][Sn]([c]1ccccc1)([c]1ccccc1)[c]1ccccc1 here?
Answer: 0.433 µM (active)

Question: Which Potency does the source give for CCN(CC)C(=S)S here?
Answer: 17.1 µM (active) and inactive

Question: Which “activity change, negative = cytotoxicity” value does the source give for O=C(N[C@H]1N=C(c2ccccc2F)c2cccc3c2N(CC3)C1=O)c1cc2ccccc2[nH]1 here?
Answer: 7.62% [at 42.5 µM] (inactive)

Question: Which “activity change, negative = cytotoxicity” value does the source give for BrCCCBr here?
Answer: 16.2% (inactive)

Question: With Cc1ccccc1OP(=O)(Oc1ccccc1C)Oc1ccccc1C as the compound, how does the “activity change, negative = cytotoxicity” value read?
Answer: 3.48% (inactive)

Question: Which “activity change, negative = cytotoxicity” value does the source give for C[N+]1(C)[C@@H]2CC[C@H]1CC(OC(=O)C(CO)c1ccccc1)C2 (stereo not given in full) here?
Answer: -3.65% [at 42.5 µM] (inactive)

Question: With CCN(CC)Cc1nccn1-c1ccc([N+](=O)[O-])cc1C(=O)c1ccccc1Cl as the compound, how does the “activity change, negative = cytotoxicity” value read?
Answer: -9.2% [at 42.5 µM] (inactive)

Question: Which activity change, negative = cytotoxicity does the source give for Clc1c(Cl)c(Cl)c(Cl)c(Cl)c1Cl here?
Answer: 14.7% [at 8.39 µM] (inactive)

Question: For CC(Cc1ccccc1)N(C)Cc1ccco1 (stereo not given), which “activity change, negative = cytotoxicity” value is on record?
Answer: -1.9% [at 42.5 µM] (inactive)

Question: For Cc1ccc2cc3c(ccc4ccccc43)c3c2c1CC3, which “activity change, negative = cytotoxicity” value is on record?
Answer: -2.15% [at 42.5 µM] (inactive)

Question: For CCCCN(CCCC)C(=S)[S-].CCCCN(CCCC)C(=S)[S-].[Ni+2], which “activity change, negative = cytotoxicity” value is on record?
Answer: 22.7% [at 42.5 µM] (inactive)

Question: For Cc1cccc(Cc2cnc[nH]2)c1C, which “activity change, negative = cytotoxicity” value is on record?
Answer: -7.71% [at 42.5 µM] (inactive)

Question: With CN=C=O as the compound, how does the “activity change, negative = cytotoxicity” value read?
Answer: 8.04% (inactive)

Question: For C=CCOC(=O)c1ccccc1N, which “activity change, negative = cytotoxicity” value is on record?
Answer: -28.6% (inactive)

Question: Which “activity change, negative = cytotoxicity” value does the source give for CCOC(=O)Cc1ccccc1 here?
Answer: -3.25% (inactive)

Question: Which “activity change, negative = cytotoxicity” value does the source give for CC1CCCC1 here?
Answer: 34.9% (inactive)

Question: For c1ccc2c(c1)cc1ccc3cccc4ccc2c1c34, which “activity change, negative = cytotoxicity” value is on record?
Answer: -25.8% (inactive)

Question: With O=S(=O)(NS(=O)(=O)C(F)(F)F)C(F)(F)F as the compound, how does the “activity change, negative = cytotoxicity” value read?
Answer: -12% (inactive)

Question: With CC(=O)[O-].CC(=O)[O-].CC(=O)[O-].[Cr+3] as the compound, how does the “activity change, negative = cytotoxicity” value read?
Answer: 0.14% (inactive)

Question: With C=CC(=C)C as the compound, how does the “activity change, negative = cytotoxicity” value read?
Answer: -2.37% (inactive)

Question: For CC(Cc1ccc2c(c1)OCO2)NO (stereo not given), which “activity change, negative = cytotoxicity” value is on record?
Answer: -5.39% (inactive)

Question: With CC(Cl)CCl (stereo not given) as the compound, how does the “activity change, negative = cytotoxicity” value read?
Answer: -20.3% (inactive)
